Test results as given in PubChem BioAssay (NCATS).
Results filed as inconclusive are left out. The source made the active and inactive calls. Unless noted, calls follow the shape of the dose curve; as a rule, active = well fitted curve in the direction sought with a large enough effect; inconclusive = small, poorly fitted or top-dose-only effect, or another doubt; inactive = no such curve, though single readings can be large; an effect the other way counts as inactive or inconclusive.

What was measured:
[1] = target: 3',5'-cyclic-AMP phosphodiesterase 4B (Homo sapiens) (UniProt Q07343); experiment: qHTS Assay for Inhibitors of PDE-IV (AID 607; active = well fitted activation curve with a large enough effect in the main read-out, with a control signal flat, not every such curve was filed as active)
Description: (§1) NIH Chemical Genomics Center [NCGC]
(§2) NIH Molecular Libraries Screening Centers Network [MLSCN]
The cyclic nucleotide phosphodiesterases (PDEs) are proteins that catalyze hydrolysis of 3', 5'-cyclic nucleotides, such as cyclic adenosine monophosphate (cAMP) and cyclic guanosine monophosphate (cGMP), to their corresponding 5'-nucleotide monophosphates. These enzymes play an important role in controlling cellular concentrations of cyclic nucleotides and have a central role in a variety of intracellular signaling events. cAMP PDEs are emerging as a promising class of drug targets in asthma and cardiovascular disease therapeutic areas.
There are no commercially available cell-based screening assays for PDE inhibitors: currently biochemical assays are done using pure substrates (cAMP or cGMP) and purified recombinant PDE enzymes. As with other biochemical screens on intracellular targets, false positives and false negatives may result from issues involving cell membrane permeability, cellular metabolism, and the like.
Here we report the development of a cell-based screening assay for cAMP phosphodiesterase (PDE) inhibitors. The assay is based on the BD ACTOne# technology (BD Biosciences) which utilizes a modified cyclic nucleotide-gated channel (CNG) to monitor intracellular cAMP changes in live cells. The CNG channel is localized on the plasma membrane, and opens when the intracellular cAMP level increases, resulting in ion flux and cell membrane depolarization. The influx of cations through the CNG channel can be quantified using membrane potential (MP) dyes. We modified the BD ACTOne technology to allow the detection of PDE inhibitors, and performed an inhibitor screen for PDE-IV, which is expressed endogenously in HEK293 cells. We optimized this assay in homogeneous 1536-well plate assay format for high throughput screening.
(§3) NCGC Assay Protocol Summary:
The medium contained 10% FBS (Invitrogen), 2 mM L-glutamine, and 250 ug/ml G418 (Cellgro) and 1 ug/ml puromycin (Clontech). ACTOneTM parental cells (BD Biosciences) were maintained in the same medium without puromycin.
The activity of the CNG channel was measured by BD ACTOneTM membrane potential dye kit (BD Biosciences). Forskolin, a positive control for cAMP activation and RO 20-1724, a PDE inhibitor, were both purchased from Sigma and solublized in DMSO.
Sequence,Parameter,Value,Description
1,Reagent,3 uL,1000 cells/well 1536 TC treated Black plate
3,Compound,0.5 uL,Kalypsys dispense RO 20-1724 100 uM final [A]
4,Reagent,3 uL,BD membrane potential dye
6,Compound,23 nL,Final concentration was 0.7nM to 22.9uM
8,Detector,EX 535 / EM 590 [B],Envision
Footnotes: [A] The stock 2 mM RO 20-1724 PDE inhibitor was made in 10 % DMSO. Parental cell line received 10 uM forskolin + 100 uM RO. [B] […]

[2] = Cell Viability - Mesenchymal (AID 546);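 also: cells exposed to compound for 40 hours before reading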
In short: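 AC50 values reflect the drop in intracellular ATP in a human kidney mesenchymal line derived from normal glomeruli. Treatment lasts 40 hr at 37 °C in complete medium, and the signal comes from CellTiter-Glo luminescence.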

[3] = Cellular Toxicity (caspase-3) HepG2 (AID 654);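 also: cells exposed to compound for 16 hours before reading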
In short: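 HepG2 cells (1500/well) were treated 16 h at 37 °C in complete medium, then caspase 3/7 activity was read by Caspase-Glo luminescence. Data were normalized to DMSO and 100 uM tamoxifen; AC50 came from Hill-equation fits of qHTS concentration-response.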

[4] = Cellular Toxicity (caspase-3) HUV-EC-C (AID 656)
In short: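 Read-out: luminescence proportional to caspase 3/7 activity, measured 20 min after adding Caspase-Glo 3/7 reagent. Cells (HUV-EC-C) had received compound for 16 hr at 37°C. Increases relative to DMSO and 100 uM tamoxifen gave concentration-response AC50 values.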

[5] = Cellular Toxicity (caspase-3) SHSY5Y (AID 657)
In short: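 Cells plated and incubated 5 h at 37 °C, dosed over a concentration range, incubated 16 h, then given Caspase-Glo 3/7 reagent for 1 h at room temperature before luminescence reading. Staurosporine (10 uM) defined full stimulation.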

[6] = Cellular Toxicity (caspase-3) BJ (AID 658)
In short: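 Readout: Caspase-Glo 3/7 luminescence increase in BJ cells after 16 hr treatment at 37 °C. Staurosporine and tamoxifen served as positive controls; AC50 values came from Hill modelling of data normalized to DMSO and 10 uM staurosporine.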

[7] = Cellular Toxicity (caspase-3) MRC-5 (AID 659)
Description: as §1, §2
National Institutes of Environmental Health Sciences [NIEHS]
National Toxicology Program [NTP]
We have developed a 1536-well cell-based assay for quantitative high throughput screening (qHTS) against a number of cell lines to determine in vitro caspase 3/7 activity of small molecules. This particular assay uses the MRC-5 cell line which is derived from human normal lung fibroblasts.
as §3
The Caspase-Glo 3/7 assay (Promega) is a homogeneous method to measure caspase-3 and caspase-7 activities in cultured cells. The quantitation of caspase 3/7 activity is based on the cleavage of a peptide-aminoluciferin substrate. After caspase cleaves the substrate the free aminoluciferin is liberated and serves as the substrate of luciferase, which generates the light. The luminescent signal is proportional to amount of caspase 3/7 activity present.
Using the Caspase-Glo 3/7 assay, the amount of caspase 3/7 activity was measured in the MRC-5 line with complete culture medium following compound treatment for 16 hours. The assay was performed in opaque white 1536-well plates. In the screen, tamoxifen and staurosporine were used as positive controls. Library compounds were measured for their ability to cause the activation of caspase 3/7 in the cell line, as reflected by an increase in luminescence signal, in a concentration-dependent manner. Data were normalized to the controls for basal activity (DMSO only) and 100% stimulation (10 uM staurosporine). AC50 values were determined from concentration-response data modeled with the standard Hill equation.
qHTS protocol for caspase 3/7 assay in MRC-5 cells
[Step] [Parameter] [Value] [Description]
1. Reagent; 5 uL; 1500 MRC-5 cells/well
2. Time; 5 hr; 37 °C incubation
4. Controls; 23 nL; Tamoxifen 0.23 uM to 100 uM & staurosporine 1.4 pM to 100 uM
5. […]
8. Detection; Luminescence; Viewlux plate reader
Keywords: caspase 3/7, apoptosis, MRC-5 cell line, luminescence, NTPHTS, NTPHTS_NCGC, NIEHS, EPA, DSSTox, MLSMR, MLSCN, NIH Roadmap, qHTS, NCGC

[8] = Cellular Toxicity (caspase-3) SK-N-SH (AID 661)
In short: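 Human SK-N-SH neuroblastoma cells, 1500/well, were exposed to compounds for 16 hours at 37 °C. Caspase-Glo 3/7 luminescence was normalized to DMSO (basal) and 10 uM staurosporine (100%), and AC50 came from a Hill fit.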

[9] = Cellular Toxicity (caspase-3) Jurkat (AID 655);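 also: cells exposed to compound for 16 h at 37 °C before reading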
In short: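 Caspase 3/7 activation is scored as increased luminescence in Jurkat cells cultured with compound for 16 hours in complete medium. AC50 values come from Hill fits of qHTS concentration-response data normalized to DMSO and 100 uM tamoxifen controls.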

[10] = Cellular Toxicity (caspase-3) Mesangial (AID 660);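 also: cells exposed to compound for 16 h before the caspase read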
In short: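 Human renal glomerular mesangial cells, 1000/well, 5 h at 37 C before 16 h compound treatment. Caspase-Glo 3/7 luminescence after 20 min; normalized to DMSO and 100 uM tamoxifen, AC50 from Hill fit.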

Measured: outcome

3',5'-cyclic-AMP phosphodiesterase 4B (Homo sapiens), sequence (Q07343 whole entry, looked up): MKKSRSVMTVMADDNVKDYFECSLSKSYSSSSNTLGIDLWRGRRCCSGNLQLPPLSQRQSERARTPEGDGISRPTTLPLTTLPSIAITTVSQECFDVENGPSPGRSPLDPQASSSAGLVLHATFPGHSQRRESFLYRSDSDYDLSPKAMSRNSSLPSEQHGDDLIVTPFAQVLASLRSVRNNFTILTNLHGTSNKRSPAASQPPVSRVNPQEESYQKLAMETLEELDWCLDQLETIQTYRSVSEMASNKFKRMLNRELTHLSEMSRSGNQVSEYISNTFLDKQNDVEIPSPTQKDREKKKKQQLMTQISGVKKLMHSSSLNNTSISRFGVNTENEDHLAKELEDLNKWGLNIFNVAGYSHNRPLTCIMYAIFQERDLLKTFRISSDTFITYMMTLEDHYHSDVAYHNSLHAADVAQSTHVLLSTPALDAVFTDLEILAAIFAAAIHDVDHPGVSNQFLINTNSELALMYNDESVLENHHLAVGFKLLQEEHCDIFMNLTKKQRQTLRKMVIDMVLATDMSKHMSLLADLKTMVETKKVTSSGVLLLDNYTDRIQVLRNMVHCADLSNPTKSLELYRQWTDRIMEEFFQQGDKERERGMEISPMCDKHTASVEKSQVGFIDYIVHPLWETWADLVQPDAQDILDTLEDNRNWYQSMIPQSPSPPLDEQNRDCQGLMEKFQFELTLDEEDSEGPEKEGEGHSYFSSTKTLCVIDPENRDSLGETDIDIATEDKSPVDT

COc1ccc2c(OC)c3ccoc3nc2c1OC
inactive: [1]

COc1ccc(C[C@H](N)C(=O)N[C@@H]2[C@H](O)[C@H](n3cnc4c(N(C)C)ncnc43)O[C@@H]2CO)cc1
inactive: [1]

Cc1ccccc1CN1C2=NCCN2C(=O)C2=C1CCN(Cc1ccccc1)C2
inactive: [1]

Nc1ccccc1N
not listed: [1] | [9] | [10]
inactive: all other assays above

Cc1ccc(N)cc1O
not listed: [1]
inactive: all other assays above

CC(=O)O[C@@H]1CC(C)=C2[C@H]1[C@H](C)CC[C@H]2/C=C(\C)C(=O)O
not listed: [1]
inactive: all other assays above

CC(=O)O[C@H]1C(=O)[C@@]2(C)[C@H]([C@H](OC(=O)c3ccccc3)[C@]3(O)C[C@H](OC(=O)[C@H](O)[C@@H](NC(=O)c4ccccc4)c4ccccc4)C(C)=C1C3(C)C)[C@]1(OC(C)=O)CO[C@@H]1C[C@@H]2O
inactive: [1]
